High-throughput results as filed in PubChem.
IL1B secr inh: inhibitors of inflammasome signaling (IL-1 beta secretion). THP-1 LPS/ATP IL-1B secretion, AlphaLISA, 16 h; stronger effect = lower value. activity change, % at 57.5 µM. 4.7% of 360,000 active. AID 743279; in the data active = activity change below about -50%; inconclusive = mostly about -30% to -49%; note: % is set by controls: 0 for no effect and ±100 for the full control effect
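Secreted IL-1B measured by AlphaLISA bead assay after 16 h compound exposure of THP-1 cells; compounds (final up to 57.5 uM) added 1 h before LPS (250 ng/mL) and ATP (1.25 mM) stimulation; lower signal means less secretion.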
HepG2 viability: counter-screen for TGF-b inhibitors: cytotoxicity in HepG2 cells | HepG2 CAGA-GFP viability, ATP luminescence, 18 h | Potency, µM (titrated, usually from 46.1 µM), for the others: top-dose activity change, negative = cytotoxicity, hits mostly cytotoxic | 0.76% of 410,000 active | AID 588856; note: potency is the fitted concentration of half-maximal effect
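CellTiter-Glo luminescence gave cytotoxicity after 18 hours at 37 degrees C. The cells were HepG2 CAGA-GFP in 1% FBS DMEM, stimulated with 500 pg/mL TGF-beta after compound addition. %Activity was normalised to no-cell wells (complete cell-killing) and DMSO (no toxicity), and curves were fitted and classified.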
TGFb SMAD3 inh: blocks TGF-b signaling; HepG2 CAGA-GFP TGF-b/SMAD3 reporter, GFP fluorescence, 18 h; TGF-beta stimulated, 500 pg/mL final; Potency, µM (highest dose often 46.1 µM), for the others: top-dose activity, negative = inhibition, actives largely listed as inhibitors; 1.2% of 410,000 active; note: potency is the fitted concentration of half-maximal effect; % is set by controls: 0 for no effect and ±100 for the full control effect; nearly all actives have a fitted effect of over 65% in size
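Cell-based qHTS in HEPG2 carrying a CAGA-GFP Smad reporter; compounds added before 500 pg/mL final TGF-beta, 18 h incubation at 37 degrees C, GFP fluorescence quantified per cell by imaging cytometry.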
TDP1 cell noCPT: qHTS for Inhibitors of human tyrosyl-DNA phosphodiesterase 1 (TDP1): qHTS in cells in absence of CPT; AID 686978, 2013; Potency, µM (series often up to 46.2 µM), for inactives: at the highest dose activity change, negative = growth inhibition, hits mostly inhibitors; 15% of 420,000 active; DT40 Tdp1-/- hTDP1 cells, no CPT, ATP luminescence, 48 h; note: potency is the fitted concentration of half-maximal effect; % is set by controls: 0 for no effect and ±100 for the full control effect; nearly all actives have a fitted effect of over 55% in size
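Compound effects on proliferation are scored in DT40 Tdp1-/-;hTDP1 cells in the absence of CPT. ATP levels (CellTiter-Glo luminescence) are recorded after a ≥48 hr, 37 °C incubation.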
TDP1 cell CPT: DT40-hTDP1 cell growth loss with CPT; chicken DT40 Tdp1-/-;hTDP1 cells + 20 nM CPT, ATP luminescence, 48 h; 12% of 420,000 active; Potency, µM (titrated, usually from 46.2 µM), without a hit: at the top dose activity change, negative = growth inhibition, hits mostly inhibitors; note: potency is the fitted concentration of half-maximal effect; % is set by controls: 0 for no effect and ±100 for the full control effect; nearly all actives have a fitted effect of over 55% in size
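Chicken DT40 Tdp1-/- cells stably complemented with human TDP1 were seeded at 400 cells/well in medium containing 20 nM camptothecin, exposed to pin-transferred compounds, and grown at 37 °C for at least 48 hr. Viability was read as ATP luminescence.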
S-ASM inh: human S-ASM enzyme inhibition; 0.006% of 340,000 active; AID 504937; P17405; placental ASM, HMU-PC fluorogenic substrate, 60 min; Potency, µM (series often up to 57.5 µM), for the others: at the highest dose activity change, negative = inhibition, actives largely listed as inhibitors; note: potency is the fitted concentration of half-maximal effect
Target sequence (P17405 47-631 limits assumed): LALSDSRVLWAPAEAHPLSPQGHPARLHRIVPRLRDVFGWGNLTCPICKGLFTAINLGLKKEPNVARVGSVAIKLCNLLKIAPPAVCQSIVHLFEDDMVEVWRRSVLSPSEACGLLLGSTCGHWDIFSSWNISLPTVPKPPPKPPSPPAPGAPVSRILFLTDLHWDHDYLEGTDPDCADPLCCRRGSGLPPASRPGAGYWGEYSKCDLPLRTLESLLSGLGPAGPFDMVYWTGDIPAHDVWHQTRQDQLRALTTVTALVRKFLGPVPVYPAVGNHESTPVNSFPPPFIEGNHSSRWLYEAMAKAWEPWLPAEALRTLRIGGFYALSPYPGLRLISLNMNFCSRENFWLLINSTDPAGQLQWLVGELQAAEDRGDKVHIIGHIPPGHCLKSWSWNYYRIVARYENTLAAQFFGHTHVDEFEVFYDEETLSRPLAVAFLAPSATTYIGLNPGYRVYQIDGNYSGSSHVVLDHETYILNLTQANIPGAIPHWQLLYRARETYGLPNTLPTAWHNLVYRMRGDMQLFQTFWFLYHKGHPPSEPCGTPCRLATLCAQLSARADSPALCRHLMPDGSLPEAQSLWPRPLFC
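HMU-PC0 cleavage (9 uM final) by human placental ASM, 60 min at 37 °C following 10 min compound exposure at RT; stopped at pH 10, fluorescence Ex 386/Em 447 nm.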
* = called active by the depositor; i = inactive; ? = inconclusive; . = not tested or not shown; ! = repeats disagree. Most compounds without a hit are left out; they make up all but 19% or so of the library. Unless noted, calls come from the whole dose curve; as a rule, active = well fitted curve in the direction sought with a large enough effect; inconclusive = small, poorly fitted or top-dose-only effect, or another doubt; inactive = no such curve, though single readings can be large; an effect the other way counts as inactive or inconclusive.

SMILES | IL1B secr inh | HepG2 viability | TGFb SMAD3 inh | TDP1 cell noCPT | TDP1 cell CPT | S-ASM inh
CCN(CC)c1ccc(NC(=O)c2ccccn2)cc1S(=O)(=O)Nc1ccccc1OC | -20 | 17% | ? | 21µM* | 16µM* | -3%
CN1CCN(CC(O)COc2ccc(C34CC5CC(CC(C5)C3)C4)cc2)CC1 (stereo not given) | -99* | -108% | ? | 13µM* | ? | -23%
CC(=O)Nc1ccc(-c2ccnc3c2CC(C(=O)Nc2cccc(OC(F)(F)F)c2)O3)cc1 (stereo not given) | -13 | -23% | ? | 18µM* | 21µM* | .
Nc1nc(-c2ccccc2)cn1N | 31 | 1% | -8% | ? | ? | 14%
Cc1ccc(/C=N/Nc2ccnc3cc(Cl)ccc23)c(C)c1 | -77* | 14µM* | ? | 12µM* | 6.5µM* | 255%
Cc1cc2c(cc1C)CSC(c1ccccc1OC(=O)C(C)C)SC2 | 10 | -8% | 7% | 11µM* | ? | 0%
O=C(Cc1ccccc1)NNc1c2ccccc2nc2ccccc12 | 18 | -25% | -22% | ? | 21µM* | -2%
CCOc1ccc(C(=O)O)cn1 | 0 | -12% | 0% | -6% | 26% | -2%
COC(CNC(=O)c1c[nH]c2ccc(S(=O)(=O)N(C)c3ccc(F)cc3)cc2c1=O)OC | 35 | -18% | 24% | -19% | ? | -3%
C=CCOc1c(Br)cc(CNc2ccc(NC(=O)C(C)C)c(OC)c2)cc1OCC | -16 | 2% | -9% | 16µM* | 21µM* | 5%
O=C(NCCCNC(=O)c1ccccc1)c1ccccc1 | 2 | -69% | 0% | -16% | -2% | 0%
CC(=O)N1c2ccc(S(=O)(=O)NCC3CCC(C(=O)Nc4cccc(C)n4)CC3)cc2CC1C (stereo not given) | -2 | -22% | ? | 18µM* | 26µM* | -1%
COC(=O)CC1Oc2ccc(Cl)cc2-n2cc(-c3ccc(C)cc3)nc21 (stereo not given) | . | -10% | -8% | 6.5µM* | 9.2µM* | .
CCNC(=O)C1(C)CCN(C(=O)c2ccccc2OC(F)(F)F)C1 (stereo not given) | 13 | -5% | -10% | 1% | -9% | .
CC(C)C[C@H]1CNC(=S)N1C[C@H]1CCCN1C[C@H](Cc1ccc(O)cc1)N1C[C@H](Cc2ccc(O)cc2)N(CC2CCCCCC2)C1=S | ? | 13µM* | ? | 6.5µM* | 4.6µM* | .
COc1cccc(Cc2nc3ccccc3nc2SCC(=O)N2CCCCC2C)c1 (stereo not given) | . | -29% | 11µM* | 5.2µM* | ? | .
COc1ccc(-n2nc(C(=O)NCC(=O)NC3CCCCCC3)c3ccccc3c2=O)cc1OC | 11 | -24% | -19% | ? | -13% | -1%
Cc1ccc(Cl)cc1N1CCN(C(=O)C2CCN(Cc3nc(-c4cccc(Cl)c4)oc3C)CC2)CC1 | . | -22% | -4% | 15µM* | ? | .
COc1cc(C2C(=O)N(C3CCCCCC3)CC(=O)N2Cc2ccccc2)ccc1OC(C)C (stereo not given) | . | -22% | -7% | 23µM* | ? | .
COc1ccc2nc(-c3ccccn3)[nH]c2c1 | 0 | -63% | -19% | -10% | -17% | 6%
CC1(C(=O)Nc2ccc3c(c2)OCO3)CCN1C(=O)Cc1cccs1 (stereo not given) | -7 | -16% | -15% | ? | ? | .
COc1ccc(C2c3c(ncn(CCCO)c3=N)Oc3ccc4ccccc4c32)cc1 (stereo not given) | -96* | -150% | ? | 15µM* | 21µM* | -14%
Nc1ccc(C(=O)N/N=C/c2cn(Cc3ccccc3F)c3ccccc23)cc1 | -67* | -16% | 0% | ? | ? | -4%
O=C1NC[C@@H](CCCCN2C[C@H](Cc3ccccc3)N(CCc3ccc(O)cc3)C(=O)C2=O)N(CC2CCCCC2)C1=O | -10 | . | . | -3% | -11% | .
CCC(C(=O)Nc1ccc(C)c(C)c1)n1c(=O)c(C(F)(F)F)nc2ccccc21 (stereo not given) | . | -1% | -36% | ? | ? | .
SMILES | IL1B secr inh | HepG2 viability | TGFb SMAD3 inh | TDP1 cell noCPT | TDP1 cell CPT | S-ASM inh
Cc1ccc(C)c(N2CCN(CCCNC(=O)Cn3ncc4c([nH]c5ccccc54)c3=O)CC2)c1 | . | -6% | 6% | 21µM* | 15µM* | .
Cc1ccc(SCC(=O)OCC(=O)N(C)CC(=O)Nc2ccccc2Cl)cc1C | i | 7% | -8% | 12% | -1% | -2%
CC(C)c1ccc(C(=O)N2CCN(c3cnn(C)c(=O)c3Cl)CC2)cc1 | 18 | -6% | -10% | -28% | -29% | -1%
CC(=O)c1cccc(NS(=O)(=O)c2cc3c(cc2C)N(C(C)=O)CCO3)c1 | 9 | 4% | 16% | ? | ? | 42%
Cn1c(=O)cc(SCC(=O)Nc2cccnc2)c2ccccc21 | 38 | -3% | 11% | ? | ? | -1%
Cc1ccc(NC(=O)C(=O)NCC(c2cccnc2)N2CCc3ccccc3C2)cc1 (stereo not given) | . | -36% | ? | 16µM* | 21µM* | .
CC(=O)NCCc1nc2ccccc2n1CCCCOc1ccccc1 | 39 | -18% | -3% | 13µM* | ? | -1%
COCCn1c(=O)c(-c2ccccc2)nc2cnc(Nc3ccccc3)nc21 | . | . | . | -10% | 12% | .
CCOC(=O)C1=C(CN2CCN(c3ccccc3OC)CC2)NC(=O)NC1c1ccccc1 (stereo not given) | . | -29% | -34% | ? | ? | .
Cc1cc(Cl)ccc1NC(=O)CCS(=O)(=O)c1ccc2c(c1)CC(C)N2C(=O)C1CC1 (stereo not given) | . | -22% | ? | ? | 12µM* | .
c1nc(NCC2CCCO2)c2[nH]cnc2n1 (stereo not given) | -8 | -1% | -4% | -14% | -16% | 4%
Cc1ccc(C(=O)COC(=O)c2cc(-c3ccc(Cl)cc3)nc3ccccc23)cc1 | . | -3% | -1% | 21µM* | 10µM* | .
O=C(Cn1nnc(-c2ccc(F)cc2)n1)Nc1cccc(S(=O)(=O)N2CCCC2)c1 | 13 | -1% | ? | ? | 21µM* | -5%
